# CHX counter = Cycloheximide Counterscreen for Small Molecule Inhibitors of Shiga Toxin | cell reporter, cycloheximide protein synthesis inhibition counterscreen | max response, % | 12% of 300,000 active | AID 2314, 2010; in the data active means max response mostly above about 13%, no sharp cut-off; inactive means mostly below about 14%; further: read at 38.3 µM for the half of the compounds with a filed dose
# Pf growth 48h = Primary qHTS for delayed death inhibitors of the malarial parasite plastid, 48 hour incubation | Potency, µM (highest dose often 28.7 µM), hits mostly inhibitors | 5.9% of 310,000 active | P. falciparum luciferase growth in erythrocytes, 48 h
#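 Parasite viability was followed by luminescence of a genomically integrated firefly luciferase. Cultures held 0.1% parasitemia at 2% hematocrit (final), incubated under 5% CO2 at 37 C.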
# NS1 inh = qHTS Assay for Inhibitors of Influenza NS1 Protein Function; Potency, µM (highest dose often 46.1 µM); 0.4% of 270,000 active; AID 2326, 2010; calls by dose curve; further: actives are rising curves; nearly all actives have a fitted effect of over 50% in size
#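 S. cerevisiae expressing influenza A NS1, grown in glucose, washed, then diluted 1:100 into pH 6.0 -URA galactose medium with 23 nl compound. Growth recovery read as OD600; NS1-free strain serves as control.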
# Pf growth 96h = Primary qHTS for delayed death inhibitors of the malarial parasite plastid, 96 hour incubation; 6.9% of 320,000 active; Potency, µM (highest dose often 28.7 µM), hits mostly inhibitors; P. falciparum luciferase reporter growth, 96 h
#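 P. falciparum expressing integrated firefly luciferase, in erythrocytes at 2% hematocrit, 0.05% parasitemia, incubated with compounds 96 h at 37 C, 5% CO2. Growth inhibition read as loss of luminescence; two-generation exposure targets delayed-death apicoplast inhibitors.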
# Shiga inhibitor = A qHTS for Small Molecule Inhibitors of Shiga Toxin; 9.2% of 290,000 active; AID 2315, 2010; Vero cells, Shiga toxin protein synthesis inhibition reporter; inhibition, % at 38.7 µM; in the data active means inhibition mostly above about 28%, no sharp cut-off; inactive means mostly below about 43%
# Numbers stand for hits; – = inactive; ? = inconclusive; · = no result shown. Shown are actives, neighbours in structure and some others; about 21% of the full set was active somewhere. Unless noted, the call rests on the fitted dose curve; in most records, active means well fitted inhibition curve with a large enough effect; inconclusive means small, poorly fitted or top-dose-only effect, or another doubt; inactive means no such curve, though single readings can be large or run the other way.
SMILES,CHX counter,Pf growth 48h,NS1 inh,Pf growth 96h,Shiga inhibitor
COc1ccc(C)cc1NC(=O)n1ncc2c(C)cccc21,–,–,–,?,–
COC(=O)C1=CN(Cc2ccc(C)cc2)C=C(C(=O)OC)C1c1cc(OC)c(OC)c(OC)c1,–,1.47µM,–,?,–
COc1ccc(-c2c(C)oc3c(CN4CCCC(C)C4)c(O)ccc3c2=O)cc1OC (centres undefined),–,?,–,?,–
NC(=O)COc1ccc(/C=N/NS(=O)(=O)c2ccccc2)cc1,–,–,–,–,–
COc1ccc(N(C(=O)CNS(=O)(=O)c2ccccc2)C(C(=O)NCc2ccco2)C(C)C)cc1 (centres undefined),–,–,?,–,–
COc1ccccc1Oc1c(C)oc2c(CN3CCN(CCO)CC3)c(O)ccc2c1=O,–,–,–,–,–
C#CCOCCOCCOCCNc1nc(N2CCN(C(=O)[C@H](C)n3cc(CCCN=C(N)N)nn3)CC2)nc(N2CCN(C(=O)[C@H](CCCCN)n3cc(CCCC)nn3)CC2)n1,–,?,–,11.7µM,–
O=C(Nc1ccc(N2CCOCC2)cc1)C1CCN(S(=O)(=O)c2ccccc2F)CC1,–,–,–,–,–
O=C(CN1CCN(C(C(=O)Nc2ccc(Cl)cc2C(F)(F)F)c2ccccc2)CC1)NC1CC1 (centres undefined),·,3.3µM,·,4.1µM,·
O=C(Nc1ccc(S(=O)(=O)NCC2CCCO2)cc1)c1ccc(Cl)cc1[N+](=O)[O-] (centres undefined),–,?,–,–,–
O=C(CN1CCC(C(=O)c2ccc3c(c2)OCCO3)CC1)Nc1ccccc1C(F)(F)F,–,–,–,–,–
CCCNC(=O)C1CC(=O)N(c2ccc(OCc3ccc(F)cc3)cc2)C1 (centres undefined),33.3,–,–,?,112.4
Cc1cc(/C=N/n2cnnc2)c(C)n1-c1ccc2c(c1)OCO2,–,–,–,10µM,–
CC(C)CC(NC(=O)C1CCC(=O)N1)C(=O)NC(CC(C)C)C(=O)N1CCCC1C(N)=O (centres undefined),–,–,–,?,–
O=C(Nc1ccc(F)cc1)c1cc(Cl)sc1Cl,29.2,–,·,–,77.4
COc1cc(O)cc2c1C(=O)OC(C)CCCC(=O)CCC/C=C\2 (centres undefined),–,–,–,–,–
CCOc1cccc(C(=O)Nc2ccc3[nH]ncc3c2)c1,35.7,–,–,–,21.8
CC1(C)N=C(N)N=C(N)N1c1cccc(CSc2ccccc2)c1,·,·,–,·,·
CCOC(=O)CSCc1cn2cc(Cl)ccc2n1,24,–,–,·,–
CC(=O)Nc1sc(C)c(C)c1C(=O)OC1CCOC1=O (centres undefined),–,–,–,·,–
c1coc(CNCc2cccs2)c1,–,–,–,9.3µM,–
Cc1ccc(C)c(OCCn2cc(/C=C(\C#N)C(=O)NCC3CCCO3)c3ccccc32)c1 (centres undefined),–,2.6µM,?,1.7µM,–
COc1ccc(-c2nnc(SCC(=O)O)n2C)cc1OC,–,–,–,?,–
COc1ccc(/C=C2\SC(=S)N(CCCC(=O)N3CCCCC3CCO)C2=O)cc1 (centres undefined),–,?,–,8.28µM,–
CCOC(Cn1c(-c2ccc(OC)cc2)nc2ccccc21)OCC,–,·,–,?,–
SMILES,CHX counter,Pf growth 48h,NS1 inh,Pf growth 96h,Shiga inhibitor
Cc1ccsc1/C=C1\SC(=S)N(CC2CCCO2)C1=O (centres undefined),–,–,–,1.3µM,–
COc1ccc(/C(N)=N/OC(=O)c2ccco2)cc1OC,39,–,·,?,113
CC(C)c1nnc(NC(=O)CSc2ccccc2)s1,33.8,–,–,·,–
CN(Cc1ccccc1)C(=O)c1cc2ccccc2o1,–,·,–,–,–
COc1ccc(NC(=O)COc2ccc(-c3nn(C)c(=O)c4ccccc34)cc2)cc1,–,–,–,–,–
COC(=O)C1=C(C)NC(=O)C1(NS(=O)(=O)c1ccc(NC(C)=O)cc1)C(F)(F)F (centres undefined),–,–,–,·,–
O=C(CN1C(=O)NC(c2ccccc2)(c2ccccc2)C1=O)NCc1cccs1,·,–,·,–,·
CCCCOc1cc(C(=O)NCCN(CC)CC)c2ccccc2n1,–,13.1µM,–,10.4µM,–
Cc1ccccc1Nc1nnc(SCC2CCCCO2)s1 (centres undefined),54.6,–,–,–,15.2
O=C(NCCCNC(=O)C(F)(F)C(F)F)C(F)(F)C(F)F,–,–,–,–,–
Cc1ccc(C)c(NC(=O)c2ccc3ccccc3n2)c1,30.5,·,–,–,–
CC(=NCc1ccncc1)C1=C(O)c2ccccc2C1=O,17.8,–,–,·,75.6
CCCCc1nnc(NC(=O)Cc2ccc(S(=O)(=O)N3CCOCC3)s2)s1,·,10.4µM,·,?,·
